Data reported in PubChem BioAssay (NCI).
Values joined by “and” are separate entries in the source; they are usually repeats but may differ in a detail not shown here. Identical values can stand only once. Compounds without any hit were thinned out: in the full panel of roughly 79,000, 15% have a hit. A number with no mark means an inactive call. Active and inactive are the calls of the source. Rule as the data show it: active = growth inhibition above about 70%; inactive = the rest.

How the values were obtained:
[1] = NCI Yeast Anticancer Drug Screen. Data for the mec2-1 strain (AID 157); details: S. cerevisiae mec2-1 strain, hits give high values
Method in brief: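 Each compound was tested on mec2-1 yeast, a strain altered in DNA damage repair or cell cycle control. Growth inhibition is reported relative to vehicle.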

[2] = NCI Yeast Anticancer Drug Screen. Data for the sgs1 mgt1 strain (AID 161);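 also: 0% = growth of cultures given vehicle only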; details: S. cerevisiae sgs1 mgt1 strain, hits give high values
Method in brief: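 Test agents were incubated with a DNA-repair-mutant yeast strain. Growth was then read and compared against vehicle-treated controls.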

[3] = NCI Yeast Anticancer Drug Screen. Data for the cln2 rad14 strain (AID 165);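 also: 0% = growth equal to vehicle treated cultures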; details: S. cerevisiae cln2 rad14 strain, hits give high values
Method in brief: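 Test compounds were added to cln2 rad14 yeast cultures; inhibition of growth was then determined by comparison with vehicle treatment.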

[4] = NCI Yeast Anticancer Drug Screen. Data for the bub3 strain (AID 167); details: S. cerevisiae bub3 mutant strain, hits give high values
Method in brief: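 Inhibition values come from growth of compound-treated mutant yeast normalised to vehicle-treated controls.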

[5] = NCI Yeast Anticancer Drug Screen. Data for the mlh1 rad18 strain (AID 175); details: S. cerevisiae mlh1 rad18 strain growth inhibition, hits give high values
Method in brief: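 Inhibition values reflect reduced growth of mutant yeast versus vehicle-treated controls following compound exposure; the mutations affect DNA damage repair.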

[6] = NCI Yeast Anticancer Drug Screen. Data for the rad50 strain (AID 155);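 also: 0% = growth of vehicle-only cultures of the same strain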; details: S. cerevisiae rad50 strain growth inhibition; at 50.0 µM; hits give high values
Method in brief: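 A DNA repair-deficient yeast mutant serves as the test organism; compound-induced growth inhibition is calculated against vehicle-treated cells.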

[7] = at 5.0 µM (retest, dose inferred, filed as 0.5)
[8] = at 50.0 µM (retest, dose inferred, filed as 5.0)

SMILES: CC(C)CC[CH2][Pb]([CH2]CCC(C)C)([CH2]CCC(C)C)[O]C(=O)C(Cl)(Cl)Cl
- growth inhibition [1, 7]: 8%
- growth inhibition [1, 8]: 99% (active)
- growth inhibition ([1]; at 50.0 µM): 98.9% (active)
- growth inhibition [2, 7]: 17%
- growth inhibition [2, 8]: 94% (active)
- growth inhibition ([2]; at 50.0 µM): 98.4% (active)
- growth inhibition [3, 7]: -1%
- growth inhibition [3, 8]: 95% (active)
- growth inhibition ([3]; at 50.0 µM): 98.8% (active)
- growth inhibition [4, 7]: 2%
- growth inhibition [4, 8]: 98% (active)
- growth inhibition ([4]; at 50.0 µM): 99% (active)
- growth inhibition [5, 7]: 6%
- growth inhibition [5, 8]: 94% (active)
- growth inhibition ([5]; at 50.0 µM): 98.7% (active)

SMILES: c1cc[c]([Sn]([c]2ccccc2)[c]2ccccc2)cc1.c1cc[c]([Sn]([c]2ccccc2)[c]2ccccc2)cc1
- growth inhibition [1, 7]: 51%
- growth inhibition [3, 7]: 9%
- growth inhibition [4, 7]: 54%

SMILES: [O-]c1n[n+](C2CCCCC2)no1
- growth inhibition ([1]; at 50.0 µM): -7.6%
- growth inhibition ([2]; at 50.0 µM): -45.7%
- growth inhibition ([3]; at 50.0 µM): -31.1%
- growth inhibition ([4]; at 50.0 µM): 2.4%
- growth inhibition ([5]; at 50.0 µM): -13.4%

SMILES: CCOP(=S)(N/N=C/c1ccc(C)s1)OCC
- growth inhibition ([1]; at 50.0 µM): -27.2%
- growth inhibition ([2]; at 50.0 µM): 5.45%
- growth inhibition ([3]; at 50.0 µM): -12.3%
- growth inhibition ([4]; at 50.0 µM): 7.65%
- growth inhibition ([5]; at 50.0 µM): -30.8%

SMILES: C[C@]12CC[C@H]3[C@@H](CCC4=CC(=O)CC[C@@]43C)[C@@H]1CC[C@@H]2OC(=O)c1cccc2c(=O)c3ccccc3[nH]c12
- growth inhibition [6]: 30.6%
- growth inhibition ([2]; at 50.0 µM): 82.1% (active)
- growth inhibition ([3]; at 50.0 µM): 34.2%
- growth inhibition ([4]; at 50.0 µM): 71.2% (active)
- growth inhibition ([5]; at 50.0 µM): 4.1%

SMILES: O=C(O)C1CC2c3ccccc3C1([N+](=O)[O-])c1ccccc12 (stereo not drawn)
- growth inhibition [1, 7]: -1%
- growth inhibition [1, 8]: 4%
- growth inhibition ([1]; at 50.0 µM): 1.45%
- growth inhibition [2, 7]: 0%
- growth inhibition [2, 8]: 7%
- growth inhibition ([2]; at 50.0 µM): 31.1%
- growth inhibition [3, 7]: -3%
- growth inhibition [3, 8]: 15%
- growth inhibition ([3]; at 50.0 µM): 41%
- growth inhibition [4, 7]: 2%
- growth inhibition [4, 8]: 6%
- growth inhibition ([4]; at 50.0 µM): 3.5%
- growth inhibition [5, 7]: 0%
- growth inhibition [5, 8]: 8%
- growth inhibition ([5]; at 50.0 µM): 21.1%

SMILES: COC(=O)C[CH2][Sn]([CH2]CC(=O)OC)([c]1ccccc1)[c]1ccccc1
- growth inhibition [6]: 7.95%
- growth inhibition ([2]; at 50.0 µM): -6.7%
- growth inhibition ([3]; at 50.0 µM): -15.7%
- growth inhibition ([4]; at 50.0 µM): 14.4%
- growth inhibition ([5]; at 50.0 µM): -25.4%

SMILES: O=P(O)(Oc1ccccc1)Oc1ccccc1
- growth inhibition ([1]; at 50.0 µM): 16.4%
- growth inhibition ([2]; at 50.0 µM): 14.8%
- growth inhibition ([3]; at 50.0 µM): 18.2%
- growth inhibition ([4]; at 50.0 µM): 0.55%
- growth inhibition ([5]; at 50.0 µM): 20.9%

SMILES: CCN(CC)C(=O)N1CC2CCC(C1)N2C
- growth inhibition ([1]; at 50.0 µM): 3.55%
- growth inhibition ([2]; at 50.0 µM): -6.9%
- growth inhibition ([3]; at 50.0 µM): -5.45%
- growth inhibition ([4]; at 50.0 µM): -9.95%
- growth inhibition ([5]; at 50.0 µM): -10.2%

SMILES: O=C(O)C(F)(F)C(F)(Cl)C(F)(F)C(F)(Cl)C(F)(F)C(F)(Cl)C(F)(F)Cl (stereo not drawn) (tested in a mixture with another compound)
- growth inhibition [6]: 8.45% and 43.4%
- growth inhibition ([2]; at 50.0 µM): 37.4% and 41.1%
- growth inhibition ([3]; at 50.0 µM): 9.7% and 27.6%
- growth inhibition ([4]; at 50.0 µM): -2.15% and -2%
- growth inhibition ([5]; at 50.0 µM): 35.5% and 30.5%

SMILES: O=[N+]([O-])/C=C/c1c(Cl)cccc1Cl
- growth inhibition [1, 7]: 100% (active)
- growth inhibition [1, 8]: 100% (active)
- growth inhibition ([1]; at 50.0 µM): 99.2% (active)
- growth inhibition [2, 7]: 99% (active)
- growth inhibition [2, 8]: 99% (active)
- growth inhibition ([2]; at 50.0 µM): 99.3% (active)
- growth inhibition [3, 7]: 99% (active)
- growth inhibition [3, 8]: 99% (active)
- growth inhibition ([3]; at 50.0 µM): 98% (active)
- growth inhibition [4, 7]: 100% (active)
- growth inhibition [4, 8]: 99% (active)
- growth inhibition ([4]; at 50.0 µM): 99.3% (active)
- growth inhibition [5, 7]: 99% (active)
- growth inhibition [5, 8]: 99% (active)
- growth inhibition ([5]; at 50.0 µM): 99.2% (active)

SMILES: C/C(=C\c1ccc(Cl)c(Cl)c1)[N+](=O)[O-]
- growth inhibition [1, 7]: 12%
- growth inhibition [1, 8]: 92% (active)
- growth inhibition ([1]; at 50.0 µM): -9.75%
- growth inhibition [2, 7]: 27%
- growth inhibition [2, 8]: 100% (active)
- growth inhibition ([2]; at 50.0 µM): 21%
- growth inhibition [3, 7]: 5%
- growth inhibition [3, 8]: 59%
- growth inhibition ([3]; at 50.0 µM): -14.3%
- growth inhibition [4, 7]: 14%
- growth inhibition [4, 8]: 98% (active)
- growth inhibition ([4]; at 50.0 µM): -4.85%
- growth inhibition [5, 7]: 8%
- growth inhibition [5, 8]: 54%
- growth inhibition ([5]; at 50.0 µM): 23.1%

SMILES: CCOP(=O)(CC(=O)c1ccccc1)OCC
- growth inhibition [6]: 10.1%
- growth inhibition ([2]; at 50.0 µM): -18.1%
- growth inhibition ([3]; at 50.0 µM): 0.6%
- growth inhibition ([4]; at 50.0 µM): -1.45%
- growth inhibition ([5]; at 50.0 µM): 20.8%

SMILES: O=C(Cc1ccccc1)OC1CCCC1
- growth inhibition ([1]; at 50.0 µM): -4.6%
- growth inhibition ([2]; at 50.0 µM): -7.15%
- growth inhibition ([3]; at 50.0 µM): -39%
- growth inhibition ([4]; at 50.0 µM): -3.3%
- growth inhibition ([5]; at 50.0 µM): 19%

SMILES: CSCCC(N)C(=O)O (stereo not drawn)
- growth inhibition [6]: -50.4% and -3.35%
- growth inhibition ([1]; at 50.0 µM): 9.55% and -25.1%
- growth inhibition ([3]; at 50.0 µM): -27.8% and -1%
- growth inhibition ([4]; at 50.0 µM): 32.4% and -11.6%
- growth inhibition ([5]; at 50.0 µM): -103% and -2.65%

SMILES: OCC1C(/C=C/c2ccoc2)ON2CCCC12 (stereo not drawn)
- growth inhibition ([1]; at 50.0 µM): -0.5%
- growth inhibition ([2]; at 50.0 µM): -8.05%
- growth inhibition ([3]; at 50.0 µM): 26.6%
- growth inhibition ([4]; at 50.0 µM): 18.1%
- growth inhibition ([5]; at 50.0 µM): -27.6%

SMILES: CN1C2C=CC1c1c(C3=NC(C)(C)CO3)cccc12 (stereo not drawn)
- growth inhibition ([1]; at 50.0 µM): -8.05%
- growth inhibition ([2]; at 50.0 µM): -7.95%
- growth inhibition ([3]; at 50.0 µM): -36%
- growth inhibition ([4]; at 50.0 µM): 6.85%
- growth inhibition ([5]; at 50.0 µM): 2.6%

SMILES: CN(C)c1ccc(SC(Cl)(Cl)Cl)cc1
- growth inhibition [6]: -0.95%
- growth inhibition ([2]; at 50.0 µM): -0.1%
- growth inhibition ([3]; at 50.0 µM): -43.9%
- growth inhibition ([4]; at 50.0 µM): 3.4%
- growth inhibition ([5]; at 50.0 µM): -4.75%

SMILES: O=C(O)C(=O)C(Cl)Br (stereo not drawn)
- growth inhibition [6]: 4.95%
- growth inhibition ([2]; at 50.0 µM): -2.5%
- growth inhibition ([3]; at 50.0 µM): -18%
- growth inhibition ([4]; at 50.0 µM): 2.35%
- growth inhibition ([5]; at 50.0 µM): 0.65%

SMILES: CC(NCCO)C(O)c1ccccc1 (stereo not drawn)
- growth inhibition ([1]; at 50.0 µM): -42.5%
- growth inhibition ([2]; at 50.0 µM): -2.25%
- growth inhibition ([3]; at 50.0 µM): 8.5%
- growth inhibition ([4]; at 50.0 µM): -21.2%
- growth inhibition ([5]; at 50.0 µM): -16.6%

SMILES: CN(C/C=C/CN(C)N=O)N=O
- growth inhibition [6]: 10.1%
- growth inhibition ([2]; at 50.0 µM): 3.75%
- growth inhibition ([3]; at 50.0 µM): -16.9%
- growth inhibition ([4]; at 50.0 µM): 20.4%
- growth inhibition ([5]; at 50.0 µM): 1.05%

SMILES: CCOP(=O)(NCCc1ccccc1)OCC
- growth inhibition ([1]; at 50.0 µM): -37.4%
- growth inhibition ([2]; at 50.0 µM): -7.3%
- growth inhibition ([3]; at 50.0 µM): -3.9%
- growth inhibition ([4]; at 50.0 µM): -33%
- growth inhibition ([5]; at 50.0 µM): -12.4%
